Test results: PubChem BioAssay AID2314 (National Center for Advancing Translational Sciences (NCATS), 2010)
In all, about 300,000 compounds went through this assay and about 37,000 (12%) were called active. Rule as the data show it: active = max response mostly above about 13% (no sharp cut-off); inactive = mostly below about 14%. This excerpt belongs to a sample that is enriched for actives.

Test: Cycloheximide Counterscreen for Small Molecule Inhibitors of Shiga Toxin; also: read at 38.3 µM for the half of the compounds with a filed dose; 0% is about no effect
Settings: cell reporter, cycloheximide protein synthesis inhibition counterscreen; stronger effect = higher value

Q: With `CN1C2CCC1/C(=C\c1ccccc1Cl)C(=O)/C2=C\c1ccccc1Cl` as the compound, how does the max response read?
A: Its max response is -1.18% (inactive).

Q: For `CCS(=O)(=O)Nc1ccc(C(=O)NCCSc2ccccc2)cc1`, which max response is on record?
A: Its max response is 30% (active).

Q: With `CCn1c2ccccc2c2cc(NC(=O)CNC)ccc21` as the compound, how does the max response read?
A: Its max response is -0.552% (inactive).

Q: With `CC(C)c1ccc(N2CCN(C(=O)c3ccccc3NC(=O)/C=C(\C(=O)O)c3ccccc3)CC2)cc1` as the compound, how does the max response read?
A: The max response was 24.6% (inactive).

Q: For `COc1ccc2c(c1)cc1n2CCN=C1NN`, which max response is on record?
A: Its max response is 64.4% (active).

Q: For `O=C(c1ccc(F)cc1)c1c[nH]c(C(=O)NCc2cccnc2)c1`, which max response is on record?
A: Its max response is 0.811% (inactive).

Q: Which max response does the source give for `O=C(c1cccc(-n2cccc2)c1)N1CCN(S(=O)(=O)c2ccc(F)cc2)CC1` here?
A: Its max response is 5.03% (inactive).

Q: Which max response does the source give for `CCCOC1CCCN(C(=O)c2cc(COc3cncc(Cl)c3)on2)C1` (centres undefined) here?
A: Its max response is 40.2% (active).

Q: For `O=C(NCCN1C(=O)S/C(=C\c2cccnc2)C1=O)c1ccc(S(=O)(=O)N2CCCC2)cc1`, which max response is on record?
A: The max response was 7.82% (inactive).

Q: Which max response does the source give for `O=c1[nH]c(CSc2ccccc2)nc2c1oc1ccccc12` here?
A: Its max response is -1.34% (inactive).

Q: Which max response does the source give for `O=[N+]([O-])c1cc(S(=O)(=O)Nc2cccc(Cl)c2)ccc1N=Nc1c(O)[nH]c2ccccc12` here?
A: Its max response is -1.65% (inactive).

Q: With `Cc1ccc(NC2CCCN(C(=O)CCC3(C)CC3)C2)cc1C` (centres undefined) as the compound, how does the max response read?
A: Its max response is 10.8% (inactive).

Q: With `Cc1ccc(NC(=O)c2cccs2)cc1S(=O)(=O)N(C)C` as the compound, how does the max response read?
A: Its max response is 17.7% (active).

Q: For `CC1CC(C)CN(CC(=O)N2c3ccccc3CCc3ccccc32)C1` (centres undefined), which max response is on record?
A: Its max response is -3.85% (inactive).

Q: Which max response does the source give for `COc1ccc(/C=C2/C(=O)OCc3cc(OC)c(OC)cc32)c(OC)c1` here?
A: The max response was -1.45% (inactive).

Q: Which max response does the source give for `O=C(c1c(Cl)cccc1Cl)N1CCN(c2cccc3[nH]ccc23)CC1` here?
A: The max response was -4.42% (inactive).

Q: Which max response does the source give for `COc1ccccc1N1CCN(S(=O)(=O)c2ccc(Cl)cc2)CC1` here?
A: The max response was -4.44% (inactive).

Q: Which max response does the source give for `C=CCOC(=O)C1=C(C)N=C2SCCC(=O)N2C1/C=C/c1ccccc1OC` (centres undefined) here?
A: The max response was -1.27% (inactive).

Q: Which max response does the source give for `Cc1ccccc1CC1(CO)CCCN(C(=O)c2cc(-c3ccccc3)no2)C1` (centres undefined) here?
A: The max response was 13.4% (inactive).

Q: With `Cc1ccc(NC(=O)c2cccnc2C(=O)Nc2ccc(C)cc2)cc1` as the compound, how does the max response read?
A: The max response was -2.58% (inactive).

Q: For `O=C(COC(=O)/C(=C/c1cccs1)c1cccs1)NCc1ccccc1Cl`, which max response is on record?
A: Its max response is -3.92% (inactive).

Q: For `CC(C)(C)OC(=O)N1CCC(NC(=O)c2[nH]cnc2C(=O)N[C@@H](Cc2ccccc2)C(=O)OCc2ccccc2)CC1`, which max response is on record?
A: The max response was -1.27% (inactive).

Q: For `CCN(CC)CCN(C(=O)c1cc(Cl)sc1Cl)c1nc2cc3c(cc2s1)OCO3`, which max response is on record?
A: The max response was 11.7% (inactive).

Q: Which max response does the source give for `CCOC(=O)c1c(C)nc2c(c1C)c(=O)oc1ccccc12` here?
A: The max response was 14.3% (active).

Q: Which max response does the source give for `O=C(O)c1cccc(NC(=S)N/N=C/c2c[nH]c3ccccc23)c1` here?
A: The max response was 19.9% (inactive).

Q: With `CCO[C@H]1OC(C(=O)Nc2ccccc2)=C[C@@H](C2CC2)[C@@H]1CCCO` as the compound, how does the max response read?
A: The max response was -1.4% (inactive).

Q: For `CCc1ccc(Nc2nnc(SCC(=O)c3ccc4c(c3)NC(=O)CO4)s2)cc1`, which max response is on record?
A: Its max response is 20.5% (active).

Q: With `Cc1ccccc1NC(=O)C1CCCN(C(=O)NCc2ccccc2)C1` (centres undefined) as the compound, how does the max response read?
A: The max response was -2.13% (inactive).

Q: For `CC(Cc1cccs1)N(Cc1ccc(Cl)cc1)C(=O)c1ccncc1` (centres undefined), which max response is on record?
A: Its max response is -4.21% (inactive).
